Data published in PubChem BioAssay (Tox21).
Inconclusive results are not listed. Activity calls are given as the source filed them. Calls follow the shape of the dose curve; as a rule, active = well fitted curve in the direction sought with a large enough effect in the repeat runs; inconclusive = weak or mixed curves; inactive = no such curve, though single readings can be large; an effect the other way counts as inactive or inconclusive.

How the values were obtained:
[1] = Caspase-3/7 induction in CHO-K1 cells by small molecules, qHTS assay (AID 1346980); also: nearly all actives have a fitted effect of over 15% in size; also: potency is read from the fitted curve at half-maximal effect
Outline: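 Wild-type cells were seeded at 1,500 per well and settled 5 hr at 37 C, 5% CO2, then exposed to DMSO-dissolved compounds for 17 hr. Caspase-Glo 3/7 reagent was added, and luminescence was read after 30min at room temperature.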

[2] = biological target: Nuclear receptor subfamily 1 group I member 2 (Homo sapiens) (UniProt O75469); assay: Human pregnane X receptor (PXR) small molecule agonists, qHTS assay (AID 1346982); also: nearly all actives have a fitted effect of over 35% in size; also: potency is read from the fitted curve at half-maximal effect
Chain of Nuclear receptor subfamily 1 group I member 2 (Homo sapiens) (O75469 whole entry, looked up): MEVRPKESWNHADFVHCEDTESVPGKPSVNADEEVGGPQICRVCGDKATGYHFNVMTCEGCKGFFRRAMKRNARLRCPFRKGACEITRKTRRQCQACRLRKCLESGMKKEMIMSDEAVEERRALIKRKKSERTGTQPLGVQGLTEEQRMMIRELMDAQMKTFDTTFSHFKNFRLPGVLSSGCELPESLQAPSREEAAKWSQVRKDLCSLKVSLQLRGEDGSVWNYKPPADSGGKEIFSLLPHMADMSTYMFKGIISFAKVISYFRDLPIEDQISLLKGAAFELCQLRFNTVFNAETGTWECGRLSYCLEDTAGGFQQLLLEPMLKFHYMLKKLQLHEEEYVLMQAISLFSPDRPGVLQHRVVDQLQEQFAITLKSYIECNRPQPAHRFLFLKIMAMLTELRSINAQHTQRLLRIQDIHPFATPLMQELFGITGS
Outline: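 After plating in 5% charcoal-stripped FBS and a 5 hr rest, PXR-Luc HepG2 cells received compounds in DMSO. Following 24 hr at 37 C, ONE-Glo was added and light output read.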

[3] = biological target: Cytochrome P450 2D6 (Homo sapiens) (UniProt P10635); assay: Cytochrome P450 Family 2 Subfamily D Member 6 (CYP2D6) small molecule antagonists: luciferase reporter qHTS assay (AID 1671196); also: nearly all actives have a fitted effect of over 50% in size; also: potency is read from the fitted curve at half-maximal effect; as to activity change, negative = inhibition: series mostly up to about 120 µM
Chain of Cytochrome P450 2D6 (Homo sapiens) (P10635 whole entry, looked up): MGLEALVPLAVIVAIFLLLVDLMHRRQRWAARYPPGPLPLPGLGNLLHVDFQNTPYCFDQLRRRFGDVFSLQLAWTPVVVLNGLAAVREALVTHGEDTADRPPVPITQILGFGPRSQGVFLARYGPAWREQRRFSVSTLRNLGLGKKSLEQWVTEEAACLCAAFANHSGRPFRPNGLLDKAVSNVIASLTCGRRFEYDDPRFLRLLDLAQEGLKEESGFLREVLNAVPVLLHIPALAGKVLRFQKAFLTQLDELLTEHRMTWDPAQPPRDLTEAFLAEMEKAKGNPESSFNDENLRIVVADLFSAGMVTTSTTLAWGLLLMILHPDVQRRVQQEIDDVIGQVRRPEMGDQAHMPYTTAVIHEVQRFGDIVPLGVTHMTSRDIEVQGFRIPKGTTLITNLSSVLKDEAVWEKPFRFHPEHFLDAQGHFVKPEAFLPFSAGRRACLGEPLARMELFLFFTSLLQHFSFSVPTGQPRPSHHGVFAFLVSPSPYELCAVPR
Outline: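 Quantitative HTS of Tox21 chemicals against CYP2D6 using a luminescent proluciferin substrate. After NADPH addition, 1 h room-temperature reaction; luminescence recorded 20 min post detection reagent.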

[4] = biological target: Cytochrome P450 2C19 (Homo sapiens) (UniProt P33261); assay: Cytochrome P450 Family 2 Subfamily C Member 19 (CYP2C19) small molecule antagonists: luciferase reporter qHTS assay (AID 1671197); also: nearly all actives have a fitted effect of over 65% in size; also: potency is read from the fitted curve at half-maximal effect; as to activity change, negative = inhibition: series mostly up to about 120 µM
Chain of Cytochrome P450 2C19 (Homo sapiens) (P33261 whole entry, looked up): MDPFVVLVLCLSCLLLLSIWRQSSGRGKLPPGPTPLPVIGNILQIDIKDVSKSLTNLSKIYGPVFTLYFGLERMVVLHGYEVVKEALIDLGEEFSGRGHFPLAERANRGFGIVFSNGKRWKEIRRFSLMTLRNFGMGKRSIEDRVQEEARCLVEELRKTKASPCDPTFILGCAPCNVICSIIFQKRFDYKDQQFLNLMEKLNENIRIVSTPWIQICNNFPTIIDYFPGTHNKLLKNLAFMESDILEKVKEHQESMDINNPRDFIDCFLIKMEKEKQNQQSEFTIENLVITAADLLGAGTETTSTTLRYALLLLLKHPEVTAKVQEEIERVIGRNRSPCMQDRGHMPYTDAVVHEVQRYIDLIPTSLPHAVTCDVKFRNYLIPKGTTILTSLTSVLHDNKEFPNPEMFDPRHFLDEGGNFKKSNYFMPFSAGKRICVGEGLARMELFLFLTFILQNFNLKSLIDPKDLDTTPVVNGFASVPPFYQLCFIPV
Outline: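 Enzyme-substrate mix with proluciferin substrate (P450-Glo CYP2C19 system) preincubated with compounds 10 min at room temperature; NADPH regeneration solution added, 37C for 1 h; detection reagent stops reaction, luminescence read after 20 min. Ketoconazole positive control.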

[5] = biological target: Cytochrome P450 2C9 (Homo sapiens) (UniProt P11712); assay: Cytochrome P450 Family 2 Subfamily C Member 9 (CYP2C9) small molecule antagonists: luciferase reporter qHTS assay (AID 1671198); also: nearly all actives have a fitted effect of over 50% in size; also: potency is read from the fitted curve at half-maximal effect; as to activity change, negative = inhibition: series mostly up to about 120 µM
Chain of Cytochrome P450 2C9 (Homo sapiens) (P11712 whole entry, looked up): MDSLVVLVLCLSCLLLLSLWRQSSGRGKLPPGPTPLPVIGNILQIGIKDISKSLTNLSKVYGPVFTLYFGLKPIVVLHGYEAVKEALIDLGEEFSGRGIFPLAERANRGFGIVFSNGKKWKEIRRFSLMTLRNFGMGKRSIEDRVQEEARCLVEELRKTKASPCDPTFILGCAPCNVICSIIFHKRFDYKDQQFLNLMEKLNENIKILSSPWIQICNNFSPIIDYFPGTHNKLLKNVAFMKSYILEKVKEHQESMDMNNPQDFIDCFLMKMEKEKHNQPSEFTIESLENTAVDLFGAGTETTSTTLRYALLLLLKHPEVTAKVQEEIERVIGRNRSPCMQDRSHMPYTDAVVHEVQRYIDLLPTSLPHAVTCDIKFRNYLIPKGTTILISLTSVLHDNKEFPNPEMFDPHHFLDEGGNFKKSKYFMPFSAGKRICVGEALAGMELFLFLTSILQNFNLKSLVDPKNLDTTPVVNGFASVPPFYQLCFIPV
Outline: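 CYP2C9 activity was measured with a P450-Glo proluciferin substrate. Enzyme–substrate mix was held with compound for 10 min at room temperature, then NADPH regeneration solution was added for 1 h at 37C. Luciferin product was read as luminescence.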

[6] = biological target: Voltage-gated inwardly rectifying potassium channel KCNH2 (Homo sapiens) (UniProt Q12809); assay: Human Ether-a-go-go-Related Gene (hERG) channel small molecule antagonists: fluorescence cell-based qHTS assay (AID 1671200); also: nearly all actives have a fitted effect of over 50% in size; also: potency is read from the fitted curve at half-maximal effect;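 as to activity change, negative = inhibition: hERG-expressing U2OS cells given a thallium stimulus after FluxOR II dye loading; series mostly up to about 77 µM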
Chain of Voltage-gated inwardly rectifying potassium channel KCNH2 (Homo sapiens) (Q12809 whole entry, looked up): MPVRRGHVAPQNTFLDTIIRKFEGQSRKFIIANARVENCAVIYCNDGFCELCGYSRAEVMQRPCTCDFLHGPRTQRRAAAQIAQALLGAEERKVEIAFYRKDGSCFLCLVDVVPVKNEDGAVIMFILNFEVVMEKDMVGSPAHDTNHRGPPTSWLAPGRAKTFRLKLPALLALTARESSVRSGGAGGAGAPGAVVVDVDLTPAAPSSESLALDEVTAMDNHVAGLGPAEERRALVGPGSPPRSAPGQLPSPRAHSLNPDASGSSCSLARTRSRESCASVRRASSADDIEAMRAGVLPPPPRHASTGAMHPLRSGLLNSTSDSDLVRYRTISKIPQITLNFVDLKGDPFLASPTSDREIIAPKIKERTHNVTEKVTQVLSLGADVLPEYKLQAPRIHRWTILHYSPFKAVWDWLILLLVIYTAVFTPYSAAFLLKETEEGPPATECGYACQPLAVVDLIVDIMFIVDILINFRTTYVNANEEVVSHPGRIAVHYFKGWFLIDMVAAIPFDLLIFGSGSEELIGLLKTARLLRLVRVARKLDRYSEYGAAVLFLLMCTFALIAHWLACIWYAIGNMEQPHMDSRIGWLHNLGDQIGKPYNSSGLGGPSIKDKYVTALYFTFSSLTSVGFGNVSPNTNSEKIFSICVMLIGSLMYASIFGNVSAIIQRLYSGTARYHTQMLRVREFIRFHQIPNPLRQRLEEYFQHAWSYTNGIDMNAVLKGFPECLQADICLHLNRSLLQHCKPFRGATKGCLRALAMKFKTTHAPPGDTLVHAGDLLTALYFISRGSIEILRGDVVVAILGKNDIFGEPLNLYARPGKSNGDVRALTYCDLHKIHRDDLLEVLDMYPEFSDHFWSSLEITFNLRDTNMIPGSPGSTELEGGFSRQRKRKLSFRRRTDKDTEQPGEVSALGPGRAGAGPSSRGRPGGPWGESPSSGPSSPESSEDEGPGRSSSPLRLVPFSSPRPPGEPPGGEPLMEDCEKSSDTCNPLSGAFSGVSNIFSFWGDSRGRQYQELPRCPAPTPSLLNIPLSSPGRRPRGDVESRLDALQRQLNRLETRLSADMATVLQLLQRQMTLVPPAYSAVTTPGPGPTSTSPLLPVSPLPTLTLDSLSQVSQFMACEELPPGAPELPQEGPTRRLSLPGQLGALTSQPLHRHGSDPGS
Outline: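 U2OS cells expressing the channel were plated at 1000 cells/well, incubated overnight at 37 C, then loaded with FluxOR II thallium-sensitive dye for 1 h at room temperature in the dark, with a further 10 min at room temperature before stimulation.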

[7] = biological target: Cytochrome P450 3A4 (Homo sapiens) (UniProt P08684); assay: Cytochrome P450 Family 3 Subfamily A Member 4 (CYP3A4) small molecule antagonists: luciferase reporter qHTS assay (AID 1671201); also: nearly all actives have a fitted effect of over 50% in size; also: potency is read from the fitted curve at half-maximal effect; as to activity change, negative = inhibition: series mostly up to about 120 µM
Chain of Cytochrome P450 3A4 (Homo sapiens) (P08684 whole entry, looked up): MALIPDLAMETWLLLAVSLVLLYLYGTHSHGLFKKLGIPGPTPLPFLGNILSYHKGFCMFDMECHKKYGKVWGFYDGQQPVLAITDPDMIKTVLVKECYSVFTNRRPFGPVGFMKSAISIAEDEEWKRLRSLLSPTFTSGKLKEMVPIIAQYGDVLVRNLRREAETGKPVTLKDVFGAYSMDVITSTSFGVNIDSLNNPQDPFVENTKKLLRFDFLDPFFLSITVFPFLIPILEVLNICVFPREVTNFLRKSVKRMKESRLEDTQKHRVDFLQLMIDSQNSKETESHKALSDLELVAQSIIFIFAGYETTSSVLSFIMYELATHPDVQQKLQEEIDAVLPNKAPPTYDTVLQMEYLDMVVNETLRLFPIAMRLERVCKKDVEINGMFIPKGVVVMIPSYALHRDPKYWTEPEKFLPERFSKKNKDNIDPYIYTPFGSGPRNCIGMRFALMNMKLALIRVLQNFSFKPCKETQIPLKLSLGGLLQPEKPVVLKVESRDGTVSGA
Outline: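 P450-Glo CYP3A4 system with proluciferin substrate; compounds preincubated 10 min RT with enzyme-substrate mix, then NADPH regeneration added for 1 h RT. Detection reagent 20 min, luminescence read as relative luminescence units.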

[8] = Caspase-3/7 induction in HepG2 cells by small molecules, qHTS cell viability counter screen (AID 1346981); also: nearly all actives have a fitted effect of over 30% in size; also: potency is read from the fitted curve at half-maximal effect
Outline: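 The parent HepG2 line is plated at 2,000 cells per well and rested 5 hr before compound pinning from DMSO stocks. Following a 16-hr treatment at 37 C, a fluorogenic live-cell substrate (CellTiter-Fluor) reports viability after 1 hr.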

[9] = biological target: Cytochrome P450 1A2 (Homo sapiens) (UniProt P05177); assay: Cytochrome P450 Family 1 Subfamily A Member 2 (CYP1A2) small molecule antagonists: luciferase reporter qHTS assay (AID 1671199); also: nearly all actives have a fitted effect of over 50% in size; also: potency is read from the fitted curve at half-maximal effect; as to activity change, negative = inhibition: series mostly up to about 120 µM
Chain of Cytochrome P450 1A2 (Homo sapiens) (P05177 whole entry, looked up): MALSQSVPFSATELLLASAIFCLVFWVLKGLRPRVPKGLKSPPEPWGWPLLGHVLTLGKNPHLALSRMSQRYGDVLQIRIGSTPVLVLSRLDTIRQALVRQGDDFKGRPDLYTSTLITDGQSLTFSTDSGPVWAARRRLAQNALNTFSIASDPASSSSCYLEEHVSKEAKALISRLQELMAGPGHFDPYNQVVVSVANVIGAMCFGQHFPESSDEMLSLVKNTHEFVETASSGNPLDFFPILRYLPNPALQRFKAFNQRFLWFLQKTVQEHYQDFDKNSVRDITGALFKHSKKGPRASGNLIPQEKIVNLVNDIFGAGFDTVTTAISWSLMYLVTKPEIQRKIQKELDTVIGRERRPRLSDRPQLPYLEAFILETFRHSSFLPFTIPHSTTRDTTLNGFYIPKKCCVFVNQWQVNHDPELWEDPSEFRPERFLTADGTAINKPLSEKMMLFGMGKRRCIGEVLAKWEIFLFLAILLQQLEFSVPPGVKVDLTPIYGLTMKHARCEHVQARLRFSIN
Outline: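 Quantitative high-throughput format using the P450-Glo CYP1A2 system. Reaction initiated by NADPH regeneration solution, 1 h at room temperature, then stopped with detection reagent; luminescence measured 20 min later.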

[10] = biological target: Nuclear receptor subfamily 1 group I member 2 (Homo sapiens) (UniProt O75469); assay: Human pregnane X receptor (PXR) activation by small molecules, qHTS assay (AID 1346985); also: nearly all actives have a fitted effect of over 40% in size
Outline: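 DPX-2 cells (HepG2 co-transfected with a PXR response element and a CYP3A4-promoter luciferase construct) were seeded at 2,000 per well, rested 5 hr at 37C, then exposed to DMSO-dissolved compounds for 24 hr. Activation was read as luciferase luminescence.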

[11] = biological target: Nuclear receptor subfamily 1 group I member 2 (Rattus norvegicus) (UniProt Q9R1A7); assay: Rat pregnane X receptor (rPXR) activation by small molecules, qHTS assay (AID 1346983); settings: rPXR luciferase reporter cells, One-Glo luminescence, 24 h; max activation: active compounds read high; also: nearly all actives have a fitted effect of over 20% in size
Chain of Nuclear receptor subfamily 1 group I member 2 (Rattus norvegicus) (Q9R1A7 whole entry, looked up): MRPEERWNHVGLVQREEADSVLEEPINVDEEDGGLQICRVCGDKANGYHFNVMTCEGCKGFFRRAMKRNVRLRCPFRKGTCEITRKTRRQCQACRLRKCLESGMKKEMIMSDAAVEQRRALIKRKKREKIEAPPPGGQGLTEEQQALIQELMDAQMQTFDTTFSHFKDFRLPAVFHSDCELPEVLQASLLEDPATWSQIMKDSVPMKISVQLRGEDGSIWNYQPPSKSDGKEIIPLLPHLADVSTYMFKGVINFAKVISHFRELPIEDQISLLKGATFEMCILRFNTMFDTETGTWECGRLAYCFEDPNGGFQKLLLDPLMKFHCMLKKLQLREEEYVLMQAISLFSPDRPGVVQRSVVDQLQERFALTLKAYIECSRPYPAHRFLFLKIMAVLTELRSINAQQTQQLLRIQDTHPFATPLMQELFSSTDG
Outline: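 Cell-based rPXR luciferase reporter assay, 2,000 cells per well, rested 5hr at 37 C before compound addition in DMSO, then 24 hr at 37 C. One-Glo reagent was added and luminescence read after 30 min at room temperature.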

[12] = biological target: Nuclear receptor subfamily 1 group I member 2 (Homo sapiens) (UniProt O75469); assay: CYP3A4 induction through human pregnane X receptor (PXR) by small molecules, qHTS assay (AID 1346984); also: nearly all actives have a fitted effect of over 40% in size
Outline: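 Human PXR activation is tracked via CYP3A4 promoter-luciferase in DPX-2 (HepG2) cells. Compounds treat cells for 24hr at 37C, and luminescence is read after One-Glo.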
% is scaled to controls: 0 for no effect and ±100 for the full control effect.

O=c1cc[nH]cc1
inactive: Potency [1] | Potency [2] | Potency [3] | Potency [4] | Potency [5] | Potency [6] | Potency [7]

Nc1c(Br)cc([N+](=O)[O-])cc1Br
active: Potency [9] 1.78 µM
inactive: Potency [1] | Potency [8] | Potency [5] | Potency [6] | Potency [7]

CC(C)(c1ccc(Oc2ccc(N)cc2)cc1)c1ccc(Oc2ccc(N)cc2)cc1
active: Potency [2] 61.1 µM | Potency [5] 2.52 µM | Potency [7] 2.52 µM
inactive: Potency [1] | Potency [3] | Potency [9] | Potency [6]

C1CCSC1
inactive: Potency [1] | Potency [2] | Potency [3] | Potency [4] | Potency [5] | Potency [9] | Potency [6] | Potency [7]

c1ccc(-c2ccc(C(c3ccccc3)n3ccnc3)cc2)cc1 (configuration not stated)
inactive: Potency [1]
active: Potency [2] 23.7 µM | Potency [3] 1.55 µM | Potency [4] 0.617 µM | Potency [5] 0.219 µM | Potency [9] 5.49 µM | Potency [6] 7.56 µM

Cc1ccc(S(=O)(=O)C(I)I)cc1
active: Potency [1] 12.2 µM | Potency [8] 54.5 µM | Potency [2] 19.3 µM | Potency [5] 1.12 µM | Potency [9] 31.7 µM | Potency [7] 39.9 µM

CCCC(=O)c1cc(O)c(O)cc1O
active: Potency [8] 40.9 µM | Potency [4] 20 µM | Potency [5] 26.7 µM | Potency [9] 37.7 µM
inactive: Potency [1] | Potency [6]

CC(Cc1ccc(O)c(O)c1)C(C)Cc1ccc(O)c(O)c1 (configuration not stated)
active: Potency [2] 21.7 µM | Potency [4] 35.6 µM | Potency [5] 12.6 µM | Potency [7] 35.6 µM
inactive: Potency [1] | Potency [9]

SC1CCCCC1
inactive: Potency [1] | Potency [2] | Potency [3] | Potency [4] | Potency [5] | Potency [9] | Potency [7]

O=C(c1ccccc1)c1ccc(Cl)cc1
active: Potency [5] 15.9 µM | Potency [9] 5.03 µM
inactive: Potency [1] | Potency [2] | Potency [3] | Potency [6] | Potency [7]

Cc1ccc2nc(-c3ccc(N)cc3)sc2c1S(=O)(=O)O
inactive: Potency [1] | Potency [8] | Potency [6] | Potency [7]
active: Potency [2] 2.69 µM | Potency [5] 15.7 µM

O=C(O)C[C@H](O)C[C@H](O)/C=C/c1c(C2CC2)nc2ccccc2c1-c1ccc(F)cc1
inactive: activation [2] 12.4% [at 19 µM] | Potency [10] | activity change, negative = inhibition [3] -0.811% [at 23.6 µM] | activity change, negative = inhibition [4] 11.6% [at 23.6 µM] | activity change, negative = inhibition [9] -11.8% [at 23.6 µM] | activity change, negative = inhibition [7] -3.86% [at 23.6 µM]
active: Potency [1] 5.8 µM

O=C(O)CN(CCCN(CC(=O)O)CC(=O)O)CC(=O)O
inactive: caspase-3/7 activation [1] 5.17% [at 19 µM] | activation [2] 1.69% [at 19 µM] | activity change, negative = inhibition [4] -5.87% [at 23.6 µM] | activity change, negative = inhibition [5] -3.48% [at 23.6 µM] | activity change, negative = inhibition [9] -0.26% [at 23.6 µM] | activity change, negative = inhibition [7] -1.42% [at 23.6 µM]

CC(CC(C)(C)C)CC(C)(C)CC(C)(C)C (configuration not stated)
inactive: Potency [1] | Potency [8] | Potency [2] | Potency [5] | Potency [9] | Potency [7]

c1ccc(-c2nc3ccccc3[nH]2)cc1
active: Potency [2] 9.69 µM | Potency [3] 31.7 µM | Potency [4] 35.6 µM | Potency [5] 35.6 µM | Potency [9] 7.1 µM
inactive: Potency [1]

Nc1ccc(Oc2cccc(Oc3ccc(N)cc3)c2)cc1
inactive: Potency [1] | Potency [8] | Potency [2] | Potency [9] | Potency [6]
active: Potency [5] 6.33 µM | Potency [7] 6.33 µM

CCOC(=O)C1=NN(c2ccc(Cl)cc2Cl)C(C)(C(=O)OCC)C1 (configuration not stated)
active: Potency [2] 54.5 µM | Potency [3] 39.9 µM | Potency [4] 2.52 µM | Potency [5] 7.1 µM | Potency [7] 35.6 µM
inactive: Potency [1]

CCCCCCCCCCCC(=O)Cl
inactive: Potency [1] | Potency [8] | Potency [2] | Potency [9] | Potency [6] | Potency [7]

CCCCCCCCCCCCN1CCCC1=O
inactive: Potency [1] | Potency [3] | Potency [6] | Potency [7]
active: Potency [2] 27.3 µM | Potency [4] 35.6 µM | Potency [5] 31.7 µM | Potency [9] 28.3 µM

[Cl][Dy]([Cl])[Cl]
inactive: Potency [1] | Potency [2] | Potency [3] | Potency [4] | Potency [5] | Potency [9] | Potency [6]

CC(C)=CCC[C@H](C)CC=O
inactive: Potency [1] | Potency [8] | Potency [6]

Cc1ccc(Cl)c(N)c1Cl
inactive: Potency [1] | Potency [8] | Potency [5] | Potency [6] | Potency [7]

CCN(CC)c1ccc(C=O)cc1
active: Potency [9] 5.64 µM
inactive: Potency [1] | Potency [8] | Potency [3] | Potency [5] | Potency [6] | Potency [7]

CCSCC
inactive: Potency [1] | Potency [8] | Potency [3] | Potency [5] | Potency [9] | Potency [6] | Potency [7]

Clc1nc(C(Cl)(Cl)Cl)c(Cl)c(Cl)c1Cl
inactive: Potency [2]
active: Potency [1] 30.6 µM | Potency [3] 31.7 µM | Potency [4] 31.7 µM | Potency [5] 35.6 µM | Potency [9] 2.52 µM | Potency [7] 3.99 µM

COc1c(Br)cc(Br)c(C)c1Br
inactive: Potency [1] | Potency [2] | Potency [3] | Potency [5] | Potency [7]
active: Potency [4] 89.4 µM | Potency [9] 3.56 µM

O=C1OCc2ccccc21
inactive: Potency [1] | Potency [2] | Potency [3] | Potency [5] | Potency [9] | Potency [6] | Potency [7]

CCC(O)CO (configuration not stated)
inactive: Potency [1] | Potency [2] | Potency [3] | Potency [5] | Potency [9] | Potency [7]

CC(c1cc(C(C)(C)C)cc(C(C)(C)C)c1O)c1cc(C(C)(C)C)cc(C(C)(C)C)c1O
inactive: Potency [1] | Potency [2] | Potency [3] | Potency [9] | Potency [6]
active: Potency [4] 31.7 µM

O=C(Nc1ccccc1)c1cc(Cl)ccc1O
inactive: Potency [1] | Potency [6]
active: Potency [2] 15.4 µM | Potency [3] 39.9 µM | Potency [5] 17.8 µM | Potency [9] 12.6 µM

O=c1[nH]cccc1O
inactive: Potency [1] | Potency [8] | Potency [2] | Potency [9] | Potency [6] | Potency [7]

CCCCCCCCCCCCCCCCC(C(=O)O)C(O)(CC(=O)O)C(=O)O (configuration not stated)
inactive: Potency [1] | Potency [2] | max activation [11] -2.33% | Potency [12] | Potency [10] | Potency [4] | Potency [5] | Potency [9] | Potency [7]
active: Potency [3] 34.7 µM

CC(C)=NNC(N)=S
inactive: Potency [1] | Potency [8] | Potency [5] | Potency [6] | Potency [7]
active: Potency [9] 71 µM

C1=CCCC1
inactive: Potency [1] | Potency [2] | Potency [4] | Potency [5] | Potency [9] | Potency [6] | Potency [7]

O=C(CCCCCCCCc1cccnc1)N1CCC(C=C(c2ccccc2)c2ccccc2)CC1
inactive: Potency [1] | Potency [3]
active: Potency [2] 5.45 µM | Potency [5] 0.633 µM | Potency [7] 0.399 µM
